HCV inhibitor – HCV inhibition | 340,000 tested, 3.4% active | Potency, µM (titrated, usually from 41.8 µM), usual class: inhibitors | Huh7.5.1 HCVcc-Cre infection, luciferase reporter, 44 h | AID 651820
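Whole-lifecycle infectious HCVcc-Cre system; cells 1,000/well, compound then virus (~0.5 moi) added 4 h after plating, 44 h culture. Luciferase read 15 sec following 15 min substrate incubation, room temp.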
CHX counter – counter-screen hit for Shiga toxin inhibitors, cycloheximide. cell reporter, cycloheximide protein synthesis inhibition counterscreen. max response, %. 300,000 tested, 12% active; in the data active means max response mostly above about 13%, no sharp cut-off; inactive means mostly below about 14%; further: read at 38.3 µM for the half of the compounds with a filed dose
AMA1-RON2 inh – inhibitors of Plasmodium falciparum AMA1-RON2 interaction. Potency, µM (top dose mostly 58.2 µM), most hits filed as inhibitors. 360,000 tested, 0.2% active. AlphaScreen AMA1-biotinylated RON2 peptide binding; further: nearly all actives have a fitted effect of over 45% in size
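AMA1 (3D7) with his tag at 25 nM final met compounds first, then biotinylated RON2 peptide at 25 nM; detection used donor plus acceptor beads, 10 µg/mL apiece, read by AlphaScreen after 30 min at room temperature.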
Pf growth 48h – inhibits P. falciparum growth in the first generation, 48 h | P. falciparum luciferase growth in erythrocytes, 48 h | Potency, µM (highest dose often 28.7 µM), most hits filed as inhibitors | 310,000 tested, 5.9% active | AID 504832
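Erythrocytes infected with P. falciparum carrying an integrated firefly luciferase reporter (2% hematocrit, 0.1% parasitemia final) were exposed to compounds in RPMI 1640 with 0.5% Albumax at 37 C, 5% CO2. Growth inhibition was scored as reduced luminescence.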
Shiga toxin inh – inhibitors of Shiga toxin in Vero cells. Vero cells, Shiga toxin protein synthesis inhibition reporter. 290,000 tested, 9.2% active. inhibition, % at 38.7 µM; in the data active means inhibition mostly above about 28%, no sharp cut-off; inactive means mostly below about 43%
Pf growth 96h – P. falciparum growth inhibition at 96 hour, primary screen for plastid delayed-death inhibitors. AID 504834. P. falciparum luciferase reporter growth, 96 h. 320,000 tested, 6.9% active. Potency, µM (top dose mostly 28.7 µM), usual class: inhibitors
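Cell-based qHTS: luciferase-tagged P. falciparum in erythrocytes (2% hematocrit, 0.05% parasitemia final) incubated with compounds for 96 hours, 37 C, 5% CO2; luciferase detection reagent then added and luminescence measured.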
Numbers stand for hits; . = inactive; ? = inconclusive; / = no result shown; + = active, no number; [ ] = remark or other dose. Compounds with a hit are over-represented: about 21% of the library has one in this group of screens. Unless noted, the call rests on the fitted dose curve; in most records, active means well fitted curve in the direction sought with a large enough effect; inconclusive means small, poorly fitted or top-dose-only effect, or another doubt; inactive means no such curve, though single readings can be large; an effect the other way counts as inactive or inconclusive.

SMILES | HCV inhibitor | CHX counter | AMA1-RON2 inh | Pf growth 48h | Shiga toxin inh | Pf growth 96h
CCOCCCNC(=O)C1CCN(Cc2cccc(OCc3ccccc3)c2)CC1 | ? | . | . | . | . | .
Cc1cc(Cl)ccc1NC(=O)CCC(=O)N/N=C/c1cc([N+](=O)[O-])ccc1O | . | . | . | ? | . | ?
CC(C)(C)C1CCC(=NNC(=S)NCc2ccccc2)CC1 (configuration not stated) | . | . | . | ? | . | ?
O=C(Nc1ccncc1)C1CC1c1ccccc1 (configuration not stated) | ? | . | . | ? | . | /
C[C@H](O)[C@@H]1C(=O)N2CCc3c([nH]c4ccccc34)[C@@H]2C[C@@H]1N(C)C(=O)c1cc(Cl)cc(Cl)c1 | / | / | . | / | / | /
CCC(CO)NC(=O)c1ccccc1C(F)(F)F (configuration not stated) | . | . | . | . | . | .
COc1ccccc1N=c1oc2cc(O)ccc2cc1C(N)=O | . | 14 | . | . | . | .
CC(=O)Nc1nc(-c2ccc(Cl)cc2)ns1 | ? | 64.0 | . | . | + | .
O=C(C/C=N/OCc1c(Cl)cccc1Cl)c1ccccc1 | . | 37 | . | ? | . | ?
O=[N+]([O-])c1ccc(O)c(/C=N/NC(=S)Nc2ccc(Cl)cc2Cl)c1 | . | . | . | 2.1µM | . | 0.83µM
COc1ccc(-c2csc(C(C)(O)c3cccc(F)c3)n2)cc1 (configuration not stated) | / | / | . | / | / | /
Cn1ccc2c(-c3ccc(C(=O)O)cc3)cc3c(c21)C1CCC3C1 (configuration not stated) | / | / | . | / | / | /
CC(C)N(C(=O)Cn1cc(S(=O)(=O)CC(=O)NCc2ccccc2)c2ccccc21)C(C)C | . | . | . | . | . | .
O=C(Nc1ccc(Cl)cc1)Nc1ccc(S(=O)(=O)Nc2ncccn2)cc1 | . | . | . | . | . | .
O=C(c1cccc(F)c1)N1CCN(S(=O)(=O)c2ccccc2)CC1 | . | . | . | / | . | /
COCCNC(=O)C(c1ccc(F)cc1)N(Cc1cccs1)C(=O)CCC(=O)Nc1ccccn1 (configuration not stated) | . | . | . | . | . | .
Cn1ncc2cc3c(Nc4ccc(Cl)cc4)cccc3nc21 | / | / | . | / | / | /
COc1cccc(NC(=O)CN(c2cccc(F)c2)S(C)(=O)=O)c1 | 8.9µM | . | . | . | . | /
CCO[C@H]1OC(C(=O)NCc2nc3ccccc3[nH]2)=C[C@@H](c2csc3ccccc23)[C@@H]1CCCO | 1µM | . | . | 10.4µM | . | 10.4µM
Cc1ccccc1C(=O)Nc1cccc(C(=O)N/N=C/c2ccc3c(c2)OCO3)c1 | ? | 19.7 | . | . | 55.4 | .
COC(=O)C1=C(N)N(c2ccccc2C(F)(F)F)C2=C(C(=O)CCC2)C1c1ccc2c(c1)OCO2 (configuration not stated) | ? | . | . | 3.7µM | . | 7.4µM
CCOC(=O)CC1C(=O)NCCN1C(=O)c1cc2c(=O)n3ccccc3nc2s1 (configuration not stated) | / | . | / | / | . | 10µM
CCN(CCCNC(=O)c1cc2c(-c3cccc(OC)c3)nn(C)c2s1)Cc1ccccc1 | 11µM | . | . | 2.3µM | . | .
CCOc1ccc(NC(=O)CSc2nnc(C3CC3)n2N)cc1 | . | . | . | . | . | .
COC(=O)c1sc(N)c(C(=O)OC)c1COC(=O)C1CC(=O)N(Cc2ccco2)C1 (configuration not stated) | ? | . | . | ? | . | .
SMILES | HCV inhibitor | CHX counter | AMA1-RON2 inh | Pf growth 48h | Shiga toxin inh | Pf growth 96h
CC1(C)Cc2cccc(Oc3ccc(S(=O)(=O)N4CCCC4)cn3)c2O1 | ? | . | . | 12µM | . | ?
O=C(CCNS(=O)(=O)c1ccc(F)c(Cl)c1)NCc1ccccc1F | . | / | .[11.6 µM] | / | / | /
CC(C)(Oc1ccc(Cl)cc1)C(=O)Nc1ccncc1 | 11.2µM | . | . | ? | . | ?
CC(C)CC(N)c1csc(NC(=O)c2cc(C(C)(C)C)nn2Cc2ccccc2)n1 (configuration not stated) | / | / | . | / | / | /
CC(C)N=C(NS(=O)(=O)NC(=O)c1ccccc1)c1ccccc1 | . | . | . | . | . | .
COc1ccc(OCc2nnc(NC(=O)Nc3ccc(F)cc3)s2)cc1 | . | . | . | ? | . | .
CCOc1cc(C2c3c(n[nH]c3C)C(=O)N2c2ccc(Br)cc2)ccc1O (configuration not stated) | 25.1µM | 31.1 | . | . | 38.0 | 13.1µM
COc1ccc(/C=C/C(=O)OCC(=O)N2CCCCCC2)c(OC)c1 | . | / | . | . | / | .
C=CCOC(=O)c1sc(NC(=O)c2ccco2)nc1C | . | 27.9 | . | . | 127.9 | .
CC(C)(C)c1ccc(NC(=O)CSc2n[nH]c(=O)n2C2CC2)cc1 | ? | / | . | / | / | /
COCCCn1c(=NC(=O)c2ccccc2)c(C#N)cc2c(=O)n3cccc(C)c3nc21 | ? | . | . | 2.94µM | . | ?
CCN(CC(=O)Nc1c(F)cccc1F)C(=O)c1ccc(C)c(S(=O)(=O)N2CCCCC2)c1 | ? | / | . | . | / | ?
CC1CC(N(C(=O)c2ccccc2Cl)c2ccccc2)c2ccccc2N1 (configuration not stated) | . | . | . | ? | . | 11.7µM
COCCNCC(=O)Nc1nc(C)cs1 | . | . | . | . | . | .
COC(=O)c1ccc(COC(=O)CNC(=O)c2ccc(C)s2)cc1 | . | / | . | . | / | .
O=C(NC(=S)N1CCCCCC1)c1ccc(Cl)cc1Cl | . | . | . | ? | . | 9.3µM
COc1ccc(-n2cc(CN[C@H]3CCCCNC3=O)c(-c3cccc(F)c3)n2)cc1 | ? | . | . | ? | . | ?
CCOC(=O)C1(Cc2cccc(Cl)c2)CCCN(C(=O)c2cc(CC)on2)C1 (configuration not stated) | . | 43 | . | ? | 62 | .
CCCCN(C)C(=O)c1cc2c(s1)-c1ccccc1S(=O)(=O)C2 | . | 21 | . | . | . | .
CC1(C)Cc2cccc(OCC(=O)N3CCN(S(=O)(=O)c4ccc(F)cc4)CC3)c2O1 | . | . | . | ? | . | 9.3µM
CC(C)Oc1ccc(S(=O)(=O)N2CCCCC2)cc1NC(=O)CN1CCCC1c1cccs1 (configuration not stated) | ? | / | . | 4.1µM | / | 4.1µM
CC(O)(Cc1cccnc1)c1cccs1 (configuration not stated) | . | / | . | / | / | /
CCOC(=O)N1CCN(C(=O)c2oc3ccc(S(=O)(=O)N4CC(C)CC(C)C4)cc3c2C)CC1 (configuration not stated) | ? | . | . | ? | . | /
Cc1ccc(N(CC(O)CN2CCCCC2)S(=O)(=O)c2ccc(C)cc2)cc1 (configuration not stated) | . | . | . | . | . | ?
O=C(Nc1ccc2c(c1)OCCO2)C1c2ccccc2OCC(=O)N1CCCN1CCOCC1 (configuration not stated) | / | / | . | / | / | /
SMILES | HCV inhibitor | CHX counter | AMA1-RON2 inh | Pf growth 48h | Shiga toxin inh | Pf growth 96h
Cc1cc(C)nc(SCCS(=O)(=O)Cc2ccc(Cl)cc2)n1 | . | . | . | . | . | 10µM
COc1ccc(C2SCC(=O)Nc3c2c(C)nn3-c2ccccc2)cc1OC (configuration not stated) | . | . | . | . | . | .
CCS(=O)(=O)N1CCc2nc(-c3ccccc3)sc2C1 | . | 47.7 | . | . | 72.4 | .
Cc1cccc(NC(=S)NCCc2ccccc2)n1 | . | . | . | ? | . | ?
CC(C)Cn1c(=O)c2sccc2n2c(CCCC(=O)NC3CCN(Cc4ccccc4)CC3)nnc12 | . | . | . | . | . | .
O=C(Nc1nc2ccccc2[nH]1)c1ccc(Cl)cc1 | ? | . | . | . | . | .
Oc1ccc2ccccc2c1/C=N/n1cnnc1 | . | . | . | . | . | .

Screening data (PubChem)
